# Measured values reported in article PMC7826789 (International Journal of Molecular Sciences, 2021).
# What was measured:
# Conditions in all cases: Compound Concentration (nM):1000
# PDGFRB = tested on: PDGFRB
# PDPK1 = tested on: PDPK1
# PFCDPK1(P.falciparum) = tested on: T1, PFCDPK1(P.falciparum)
# T1 construct: gene CDPK1
# PFPK5(P.falciparum) = tested on: T2, PFPK5(P.falciparum)
# T2 construct: gene MAL13P1.279
# PFTAIRE2 = tested on: T3, PFTAIRE2
# T3 construct: gene CDK15
# PFTK1 = tested on: T4, PFTK1
# T4 construct: gene CDK14
# PHKG1 = tested on: PHKG1
# PHKG2 = tested on: PHKG2
# PIK3C2B = tested on: PIK3C2B
# PIK3C2G = tested on: PIK3C2G
# 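Further: KINOMEscan scanMAX binding as percent activity remaining versus control; lower means stronger binding.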
Compound,Percent Control (PDGFRB),Percent Control (PDPK1),Percent Control (PFCDPK1(P.falciparum)),Percent Control (PFPK5(P.falciparum)),Percent Control (PFTAIRE2),Percent Control (PFTK1),Percent Control (PHKG1),Percent Control (PHKG2),Percent Control (PIK3C2B),Percent Control (PIK3C2G)
COc1cc(C)c(N(C)C(=O)CN(C)C)cc1Nc1nc(Nc2cccc(F)c2C(N)=O)c2cc[nH]c2n1 [GSK2219385],100%,97%,100%,76%,79%,100%,100%,83%,100%,92%
CCS(=O)(=O)c1ccc(OC)c(Nc2ncc(-c3cccc(OC)c3)o2)c1 [GW580509X],9.7%,100%,7.8%,100%,100%,100%,100%,100%,100%,97%
CC1=C(C(=O)Nc2ccc3[nH]ncc3c2)C(c2ccc(Cl)c(Cl)c2)CC(=O)N1 (centres unmarked) [GSK299115A],99%,100%,87%,71%,66%,49%,100%,84%,84%,77%
Cl.O=C(O[C@H]1CN[C@H](C#Cc2cc3ncnc(Nc4ccc5c(cnn5Cc5ccccc5)c4)c3s2)C1)N1CCOCC1 [GSK200398A],100%,89%,88%,100%,91%,100%,96%,98%,88%,84%
O=C1Nc2ccc(C(=O)c3ccco3)cc2C1=Cc1cc(Cl)c(O)c(Cl)c1 [GW406108X],88%,97%,9.5%,93%,100%,89%,100%,70%,12%,39%
CN(C)c1cc2c(Nc3ccc4c(cnn4Cc4ccccc4)c3)ncnc2cn1 [GW282974X],98%,100%,32%,94%,79%,100%,91%,83%,35%,89%
CN1CCN(C(=O)c2ccc(NC(=O)Nc3ccc(N(C)c4ccnc(Nc5ccc(CS(C)(=O)=O)cc5)n4)cc3)cc2)CC1.Cl [GW830263A],0%,68%,71%,95%,100%,81%,100%,100%,100%,100%
Nc1ncnc2occ(-c3ccc(NC(=O)Nc4cc(C(F)(F)F)ccc4F)cc3)c12 [GW770249X],0%,57%,83%,100%,46%,18%,100%,100%,100%,88%
CC(C)COC(=O)c1ccc2c(c1)/C(=C/Nc1ccc(S(N)(=O)=O)cc1)C(=O)N2 [GW416981X],57%,55%,71%,100%,75%,89%,100%,54%,100%,97%
CCS(=O)(=O)c1ccc(OC)c(Nc2ncc(-c3cccc(F)c3)o2)c1 [GW621970X],5.4%,100%,4.1%,100%,100%,95%,100%,100%,100%,100%
NS(=O)(=O)c1ccc(N/N=C2\C(=O)Nc3ccc(C(=O)NCc4ccncc4)cc32)cc1 [GW300657X],74%,65%,85%,57%,49%,73%,100%,70%,100%,86%
COc1ccccc1-c1cc(/C=C2\C(=O)Nc3ncc(Br)cc32)cc(Br)c1O [GW442130X],72%,89%,100%,100%,100%,100%,100%,100%,59%,87%
COc1cc(C=NNc2ncnc3c2cnn3-c2ccccc2)ccc1O [GW513184X],40%,100%,100%,100%,100%,91%,100%,100%,71%,100%
NS(=O)(=O)c1ccc(N/N=C2\C(=O)Nc3ccc(-c4cnco4)cc32)cc1 [GW276655],57%,82%,93%,95%,60%,94%,100%,81%,86%,96%
COc1ccc2[nH]c3c4[nH]c5ccc(OC)cc5c4c4c(c3c2c1)C(=O)NC4=O [GW296115X],0.1%,25%,29%,82%,91%,85%,12%,52%,94%,76%
COc1ccc(COc2ccc(Cc3cnc(N)nc3N)cc2OC)cc1 [GW632580X],92%,100%,70%,71%,80%,74%,100%,96%,86%,100%
COc1cc2ncn(-c3cc(O[C@H](C)c4ccccc4Cl)c(C(N)=O)s3)c2cc1OC [GSK237701A],12%,90%,75%,57%,60%,100%,100%,79%,12%,78%
NS(=O)(=O)c1ccc(N/N=C2\C(=O)Nc3ccc(Cl)cc32)cc1 [GW280670X],29%,100%,81%,100%,100%,100%,100%,100%,100%,88%
CCc1ccc(Oc2nccc(-c3c(-c4ccc(F)cc4)ncn3C3CCNCC3)n2)cc1 [SB-242719],81%,86%,66%,87%,93%,86%,90%,72%,100%,93%
Cc1cc(O)cc(C)c1/C=C/c1cncc(C(N)=O)c1 [GW435821X],0.5%,96%,75%,100%,100%,100%,100%,100%,97%,85%
